From PubChem BioAssay AID1159580 (chemical genetic matrix, 2015)
Values joined by “and” are separate entries in the source; they are usually repeats but may differ in a detail not shown here. Equal entries are not always repeated. In all, about 5,500 compounds went through this assay and about 2,000 (36%) were called active. About 18% were inconclusive and are not listed. Rule as the data show it: active = normalized growth mostly below about 0.91 (no sharp cut-off); inconclusive = no clear call, values can overlap the other calls; inactive = mostly above about 0.92. This is one part of the list.

Assay: chemical genetic growth profiling, strain panel (AID 1159580);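 also: tested at 20 µM; growth read once vehicle control cultures reached saturation at 30 °C; 1 = growth at the plate median or of vehicle wells; lower values mean less growth of the strain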
Settings: S. cerevisiae deletion strains, growth OD

Measured: normalized growth

COc1ccc(-c2cc(=O)c3ccccc3o2)cc1
0.277 (active) and 0.975 (inactive): locus YJL095W, strain BCK1, stronger effect = lower value
inactive: locus YBR021W, strain FUR4, stronger effect = lower value 0.949 | locus YBR229C, strain ROT2, stronger effect = lower value 0.932 | locus YCR088W, strain abp1, stronger effect = lower value 0.926 | locus YDL005C, strain med2, stronger effect = lower value 0.919 | locus YDL185W, strain tfp1, stronger effect = lower value 0.907 | locus YDR001C, strain nth1, stronger effect = lower value 0.923 | locus YDR069C, strain doa4, stronger effect = lower value 0.926 | locus YDR159W, strain sac3, stronger effect = lower value 0.998 | locus YDR334W, strain swr1, stronger effect = lower value 0.943 | locus YER110C, stronger effect = lower value 0.927 | locus YFR010W, strain ubp6, stronger effect = lower value 0.911 | locus YGL078C, strain dbp3, stronger effect = lower value 0.933 | locus YGL227W, strain vid30, stronger effect = lower value 0.92 | locus YGR252W, strain gcn5, stronger effect = lower value 0.824 | locus YHR079C, strain IRE1, stronger effect = lower value 1 | locus YHR094C, strain hxt1, stronger effect = lower value 0.939 | locus YIL125W, strain kgd1, stronger effect = lower value 0.949 | locus YJL115W, strain asf1, stronger effect = lower value 0.915 | locus YJL129C, strain trk1, stronger effect = lower value 0.916 | locus YJL134W, strain LCB3, stronger effect = lower value 0.928 | locus YJL154C, strain vps35, stronger effect = lower value 0.938
0.398 (active) and 0.992 (inactive): locus YHR030C, strain SLT2, stronger effect = lower value
active: locus YAL013W, strain DEP1, stronger effect = lower value 0.682 | locus YAL021C, strain ccr4, stronger effect = lower value 0.888 | locus YAL026C, strain drs2, stronger effect = lower value 0.828 | locus YAL030W, strain snc1, stronger effect = lower value 0.905 | locus YBL061C, strain skt5, stronger effect = lower value 0.869 | locus YBR009C, strain hhf1, stronger effect = lower value 0.725 | locus YBR023C, strain chs3, stronger effect = lower value 0.811 | locus YBR171W, strain sec66, stronger effect = lower value 0.869 | locus YBR231C, strain swc5, stronger effect = lower value 0.857 | locus YBR279W, strain paf1, stronger effect = lower value 0.881 | locus YCL011C, strain gbp2, stronger effect = lower value 0.809 | locus YCL016C, strain dcc1, stronger effect = lower value 0.781 | locus YCL029C, strain bik1, stronger effect = lower value 0.753 | locus YCL061C, strain MRC1, stronger effect = lower value 0.833 | locus YCL069W, strain vba3, stronger effect = lower value 0.863 | locus YDL035C, strain GPR1, stronger effect = lower value 0.656 | locus YDL040C, strain nat1, stronger effect = lower value 0.923 | locus YDL074C, strain BRE1, stronger effect = lower value 0.452 | locus YDL101C, strain DUN1, stronger effect = lower value 0.655 | locus YDL192W, strain arf1, stronger effect = lower value 0.685 | locus YDR101C, strain arx1, stronger effect = lower value 0.884 | locus YDR137W, strain rgp1, stronger effect = lower value 0.53 | locus YDR162C, strain NBP2, stronger effect = lower value 0.274 | locus YDR195W, strain ref2 1.3 [resistant] | locus YDR297W, strain sur2, stronger effect = lower value 0.899 | locus YDR318W, strain mcm21, stronger effect = lower value 0.792 | locus YDR335W, strain msn5, stronger effect = lower value 0.902 | locus YDR388W, stronger effect = lower value 0.807 | locus YDR392W, strain spt3, stronger effect = lower value 0.406 | locus YDR502C, strain sam2, stronger effect = lower value 0.757 | locus YEL003W, strain gim4, stronger effect = lower value 0.79 | locus YEL037C, strain rad23, stronger effect = lower value 0.904 | locus YEL061C, strain CIN8 (second series), stronger effect = lower value 0.904 | locus YEL061C, strain CIN8, stronger effect = lower value 0.672 | locus YER015W, strain faa2, stronger effect = lower value 0.904 | locus YER016W, strain bim1, stronger effect = lower value 0.918 | locus YER111C, strain swi4, stronger effect = lower value 0.881 | locus YER155C, strain BEM2 (second series), stronger effect = lower value 0.283 | locus YER155C, strain BEM2, stronger effect = lower value 0.734 | locus YER167W, strain BCK2, stronger effect = lower value 0.739 | locus YGL086W, strain mad1, stronger effect = lower value 0.762 | locus YGL167C, strain pmr1, stronger effect = lower value 0.894 | locus YGL173C, strain kem1, stronger effect = lower value 0.798 | locus YGL240W, strain doc1, stronger effect = lower value 0.756 | locus YGL248W, strain PDE1, stronger effect = lower value 0.636 | locus YGL253W, strain hxk2, stronger effect = lower value 0.681 | locus YGR135W, strain pre9, stronger effect = lower value 0.747 | locus YHR013C, strain ard1, stronger effect = lower value 0.771 | locus YHR027C, strain rpn1, stronger effect = lower value 0.916 | locus YHR079C, strain IRE1 (second series), stronger effect = lower value 0.887 | locus YHR129C, strain ARP1, stronger effect = lower value 0.661 | locus YHR142W, strain chs7, stronger effect = lower value 0.584 | locus YHR200W, strain rpn10, stronger effect = lower value 0.868 | locus YIL066C, strain RNR3, stronger effect = lower value 0.55 | locus YIL073C, strain SPO22, stronger effect = lower value 0.66 | locus YIR030C, strain dcg1, stronger effect = lower value 0.804 | locus YJL092W, strain hpr5, stronger effect = lower value 0.884 | locus YJL095W, strain BCK1 (second series), stronger effect = lower value 0.707 | locus YJL164C, strain tpk1, stronger effect = lower value 0.754 | locus YJL166W, strain qcr8, stronger effect = lower value 0.771 | locus YJL168C, strain set2, stronger effect = lower value 0.922 | locus YJL187C, strain SWE1 (second series), stronger effect = lower value 0.668 | locus YJL187C, strain SWE1, stronger effect = lower value 0.9 | locus YJR043C, strain POL32, stronger effect = lower value 0.724
